# Coupling enz: inhibits coupling enzyme system, counter-screen for aldolase hits | actives 0.67% (n = 290,000) | activity change, negative = inhibition, % at 58.2 µM, hits read low | AID 2472 | coupling enzyme system counterscreen, AmpLite Red fluorescence; in the data active = activity change below about -30%
#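 Fluorescence at 525 nm excitation and 598 nm emission measured inhibition of the coupled detection system without aldolase. Compounds (at 57.5 uM final) were preincubated 10 min at room temperature with coupling enzyme reagent before a 20 min substrate/AmpLite Red step.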
# ELG1 DNA repair: inhibitors of ELG1-dependent DNA repair in HEK293T cells; HEK293T ELG1-luciferase reporter, luminescence, 16 h; DNA damage induced by 5-fluorouridine; Potency, µM (doses to about 46.1 µM), for the others: at the highest dose activity change, negative = inhibition, actives largely listed as inhibitors; actives 2.3% (n = 330,000); AID 504467; also: potency is read from the fitted curve at half-maximal effect; nearly all actives have a fitted effect of over 55% in size
#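 Quantitative HTS, concentration-response format. 2,000 cells/well co-treated with 5-fluorouridine and compound, 16 hr in 5% CO2 at 37 °C; ONE-Glo luminescence read after 30 min.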
# Giardia killer: kills Giardia lamblia. activity change, % at 7.66 µM, hits read low. Giardia lamblia trophozoite viability. actives 0.15% (n = 340,000). AID 540267; in the data active = activity change below about -80%; inconclusive = between about -30% and that limit;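 also: parasites exposed to compound for two days anaerobically before the ATP read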
#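 Trophozoites 100 cells/well + cpd; 48 hrs, 37 deg C, anaerobic. ATPLite 1-Step added, 15-30 min RT, luminescence read (ATP-based viability).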
# Sfp inh: Sfp phosphopantetheinyl transferase inhibition; Potency, µM, without a hit: largest response in the series, negative = inhibition, hits mostly inhibitors; Q9F4F7; Biochemical Sfp PPTase activity, qHTS; actives 3.5% (n = 310,000);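 also: the enzyme is Sfp with the accession as filed and its product quenches rhodamine fluorescence; potency is read from the fitted curve at half-maximal effect; 0% = enzyme reaction without inhibitor and -100% = no enzyme wells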
#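 Step 1, compound plus 15 nM Sfp-PPTase, 15 min, room temperature. Step 2, add rhodamine-CoA (5 uM) and BHQ-2-YbbR (12.5 uM). Step 3, read 525/598 nm fluorescence at 0 and 30 min.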
# * hit, by the source's call; ? = inconclusive; . = not tested or not shown. Compounds with a hit are over-represented: about 5.5% of the library has one in this group of screens. Unless noted, calls follow the shape of the dose curve; as a rule, active = well fitted curve in the direction sought with a large enough effect; inconclusive = small, poorly fitted or top-dose-only effect, or another doubt; inactive = no such curve, though single readings can be large; an effect the other way counts as inactive or inconclusive. Unless noted, % is scaled to controls: 0 for no effect and ±100 for the full control effect.
SMILES,Coupling enz,ELG1 DNA repair,Giardia killer,Sfp inh
O=C(Nc1ccc(-c2ccco2)cc1)C1CCCN(Cc2ccc(CO)o2)C1 (configuration not stated),-0.4,?,-16.5,44.7µM*
Cc1ccc2c(c1)N/C(=C(\C=C(/Cl)[N+](=O)[O-])[N+](=O)[O-])N2,-12.9,-1.5%,.,35.5µM*
CC1CCCC(C)N1/N=C/c1ccccc1F (configuration not stated),-2.9,3.3%,35.4,50.1µM*
O=[N+]([O-])c1nn(-c2ccccc2)n(O)c1=NC1CCN(Cc2ccccc2)CC1,-4.2,?,-85.4*,16.5%
CCn1c(SCC(=O)NCc2ccco2)nnc1-c1ccncc1,2.5,2.0%,.,10.6%
S=c1[nH]nc(-c2ccc(Cl)cc2Cl)n1-c1ccccc1,3.2,?,-22.7,18.8%
CC(OC(=O)Cn1cnc2c1c(=O)n(C)c(=O)n2C)C(=O)Nc1ccc(Cl)cc1 (configuration not stated),.,6.3%,-2.4,.
CCOC(=O)c1c(NC(=O)c2ccccc2C)sc2c1CC(C)(C)OC2,-3.2,?,-7.7,31.6µM*
N#Cc1cccc(NC(=O)CSc2sc3c(O)cc(=O)[nH]c3c2C#N)c1,1.2,8.4%,34.0,?
Cn1c(N)c(C(=O)Nc2ccc3ccccc3c2)sc1=S,4.5,?,-10.5,14.1µM*
COCCCNC(=O)c1cc(S(=O)(=O)N2CCOCC2)ccc1SCc1cccc(OC)c1OC,0.8,-0.7%,-1.6,50.1µM*
O=C(Nc1ccc2c(c1)oc1ccccc12)C1CC1,0.3,?,-10.4,9.3%
COc1cc(C(=O)Oc2ccc(Br)cc2C(=S)N2CCOCC2)cc(OC)c1OC,4.1,-12.5%,-11.7,31.6µM*
CCOc1cccc(=O)c2c(C)n(Cc3ccccc3)c(C)c12,-0.4,?,12.0,-15.5%
COc1ccc(S(=O)(=O)N2CCC(C(=O)N[C@@H](C)C(=O)NC3CCCC3)CC2)cc1,.,17.4%,?,1.8%
CCCn1c(SCC(=O)Nc2cc(S(=O)(=O)N3CCOCC3)ccc2OC)n[nH]c1=O,-1.8,11.9%,-8.2,39.8µM*
CSc1ccccc1NC(=O)CN1C(=O)C2CC=CCC2C1=O (configuration not stated),.,?,-0.4,.
COc1cccc(/C=N\NC(C)=O)c1OC/C=C/c1ccccc1,-0.2,20.6µM*,-9.0,-0.8%
CC(NC(=O)C12CC3CC(CC(C3)C1)C2)C(=O)NN=Cc1ccc([N+](=O)[O-])o1 (configuration not stated),.,-23.6%,-93.0*,.
Cc1cc(C)cc(NC(=O)C2C3C=CC4(O3)C2C(=O)N(CCCN2CCCCC2)C4C(=O)NC2CCCCC2)c1 (configuration not stated),1.9,16.2%,7.9,9.7%
CCCN1CNc2c(c(=O)[nH]c(=S)n2CCc2cccc(OC)c2)C1,.,.,6.4,.
COc1ccc(CNC[C@@H](CCCCN(C)Cc2ccc(OC)cc2)N2C[C@H](c3ccccc3)N(CCc3ccc(Cl)c(Cl)c3)C(=O)C2=O)cc1,1.6,-29.0%,6.8,28.2µM*
O=C(CCc1ccc(O)c(O)c1)N/N=C/c1cc2c(cc1[N+](=O)[O-])OCO2,-9.5,7.9%,-7.8,39.8µM*
Cc1nn(-c2ccccc2)c(C)c1/C=N/NC(=O)c1cc(-c2ccc(Br)s2)[nH]n1,-1.8,8.2µM*,6.9,-1.0%
COc1ccc(Cc2nc3ccc(C(=O)N(C)CCc4cnn(C)c4)cc3o2)cc1OC,1.8,?,13.2,2.9%
SMILES,Coupling enz,ELG1 DNA repair,Giardia killer,Sfp inh
O=C(NC1=C(Nc2ccc(F)cc2)C(=O)c2ccccc2C1=O)c1ccc(Cl)cc1,-42.3*,-10.3%,7.3,-1.7%
CCOc1ccccc1C(=O)NCC(=O)N1CCC(C)CC1,.,?,0.1,.
CC(=O)c1ccc(-c2ccc(C(=O)N(C)c3c(N)n(Cc4ccccc4)c(=O)[nH]c3=O)o2)cc1,.,?,-8.4,.
COc1ccc(-c2oc3cccnc3c2C#CC2(O)CCCCC2)cc1,-1.1,?,5.8,79.4µM*
Cc1ccc2nc(C)cc(C(=O)N/N=C/c3ccncc3)c2c1,0.6,4.1%,-1.6,11.4%
COC(=O)c1c(-c2ccsc2)sc2ccc(-c3cc(OC)c(OC)c(OC)c3)cc12,.,9.2µM*,-19.5,.
COc1cccc(/C=N/NC(=O)CN(CCc2ccccc2)S(=O)(=O)c2ccc(NC(C)=O)cc2)c1,0.0,23.1µM*,-8.2,3.7%
COc1ccc2c(c1)S/C(=C\C(=O)c1ccncc1)N2C,-4.0,?,6.6,8.91µM*
COc1cccc(-c2cncnc2Nc2ccc(F)cc2)c1,-3.8,.,.,79.4µM*
COc1ccc(S(=O)(=O)N(C)c2ccc(C(=O)Nc3cccnc3)cc2)cc1,-4.2,23.1µM*,-7.2,5.7%
COc1cccc(NC(=O)CN(C)C(=O)CC(NC(=O)c2ccccc2Cl)c2ccccc2)c1 (configuration not stated),.,4.1%,5.4,.

# High-throughput results deposited in PubChem BioAssay by National Center for Advancing Translational Sciences (NCATS).
